Source: the supplement of paper PMC9801561
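Further: biolog PM4 phosphorus and sulfur plates, tetrazolium violet dye reduction read in the OmniLog every 15 min, kinetic curves scored by DuctApe, each plate run in triplicate.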

These compounds were tested on Escherichia coli Nissle 1917 (assay: DuctApe activity index of respiration/growth curve (0 no growth to 9 maximum) (index 0-9); higher = more growth / nutrient utilisation, active = 3 or more; extreme values may be limits of the assay). Conditions: nutrient role: sole nitrogen source (pyruvate carbon); incubation: 48 h, 37 °C.
`NCCC[C@H](N)C(=O)O` [L-Ornithine] was tested, and the DuctApe activity index was 4 (active). In the case of `NC(=O)C[C@H](N)C(=O)O` [L-Asparagine], the DuctApe activity index is reported as 8.67 (active). `O=c1[nH]cnc2c1ncn2[C@@H]1O[C@H](CO)[C@@H](O)[C@H]1O` [Inosine] was tested, and the DuctApe activity index was 0 (inactive). For `N[C@@H](CO)C(=O)O` [L-Serine], the DuctApe activity index was 8 (active).

Same assay, conditions: nutrient role: sole phosphorus source (pyruvate carbon); incubation: 48 h, 37 °C
In the case of `O=P(O)(O)OC[C@H](O)CO` (racemic) [DL-a-Glycerol Phosphate], the DuctApe activity index is reported as 8.67 (active). For `O=C[C@H](O)[C@@H](O)[C@H](O)[C@H](O)COP(=O)(O)O` [D-Glucose-6-Phosphate], the DuctApe activity index was 8.67 (active). With `O=P(O)(O)O[C@H]1O[C@H](CO)[C@@H](O)[C@H](O)[C@H]1O` [D-Glucose-1-Phosphate] the DuctApe activity index was 8.33 (active).
